# How the values were obtained:
# Assay in all cases: growth inhibition (% activity, log2 RLU normalised to DMSO / staurosporine); higher = more growth inhibition
# Details in all cases: 33 µM
# [1] = system: DIPGX29 (H3.3 K27M diffuse intrinsic pontine glioma line)
# Procedure, shortened: (§1)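 Cells (pHGG lines and H9-derived neural stem cells) were plated on Geltrex-coated 384-well plates and exposed to approved drugs at a single final concentration of about 33 μM, in triplicate, for 7 days at 37 °C, 5% CO2. Log2-transformed CellTiter-Glo luminescence was normalised per plate to % activity between solvent and positive control wells, and the growth-inhibition value is the median over replicates.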
# [2] = system: DIPGX37 (H3.3 K27M diffuse intrinsic pontine glioma line)
# Procedure, shortened: as §1
# [3] = system: DIPGX7 (H3.3 K27M diffuse intrinsic pontine glioma line)
# Procedure, shortened: as §1
# [4] = system: DIPGX9 (diffuse intrinsic pontine glioma line)
# Procedure, shortened: as §1
# [5] = system: HGGX39 (paediatric high-grade glioma line)
# Procedure, shortened: as §1
# [6] = system: HGGX6 (H3.3 G34R paediatric high-grade glioma line)
# Procedure, shortened: as §1
# [7] = system: HNSC
# Procedure, shortened: as §1
# [8] = system: SUDIPGIV (diffuse intrinsic pontine glioma line)
# Procedure, shortened: as §1
# [9] = system: SUDIPGVI (diffuse intrinsic pontine glioma line)
# Procedure, shortened: as §1
# [10] = system: SUDIPGXIII (diffuse intrinsic pontine glioma line)
# Procedure, shortened: as §1
SMILES,growth inhibition [1],growth inhibition [2],growth inhibition [3],growth inhibition [4],growth inhibition [5],growth inhibition [6],growth inhibition [7],growth inhibition [8],growth inhibition [9],growth inhibition [10]
CCCCc1ncc(/C=C(\Cc2cccs2)C(=O)O)n1Cc1ccc(C(=O)O)cc1,-0.827%,0.563%,-1.23%,-0.197%,0.41%,0.268%,-1.62%,-1.58%,0.0226%,-13.9%
NS(=O)(=O)c1cc2c(cc1Cl)NCNS2(=O)=O,-1.36%,-0.293%,-0.977%,0.545%,0.937%,-0.432%,-1.69%,-0.42%,0.531%,1.25%
N[C@@H]1CN(c2c(F)cc3c(=O)c(C(=O)O)cn([C@@H]4C[C@@H]4F)c3c2Cl)CC12CC2,1.84%,4.34%,1.79%,0.793%,3.53%,0.649%,0.64%,0.64%,3.9%,-3.35%
CC(=O)OCC[N+](C)(C)C,1.68%,3.32%,3.73%,1.49%,1.63%,1.69%,4.52%,1.04%,2.81%,-0.303%
CC(C)(C)c1cc(C(C)(C)C)c(NC(=O)c2c[nH]c3ccccc3c2=O)cc1O,7.53%,4.87%,25.1%,8.47%,22.4%,15.2%,11.9%,9.36%,2.56%,2.28%
CC(C)(Oc1ccc(CCNC(=O)c2ccc(Cl)cc2)cc1)C(=O)O,1.81%,2.31%,1.05%,0.682%,1.23%,1.74%,1.59%,0.843%,2.49%,-16.6%
COc1ccc(C2C(=O)c3ccccc3C2=O)cc1,-0.495%,1.03%,-0.141%,0.658%,-0.413%,1.25%,2.05%,-1.32%,-1.7%,1.54%
CCOC(=O)[C@H](CCc1ccccc1)N[C@@H](C)C(=O)N1[C@H](C(=O)O)C[C@@H]2CCC[C@@H]21,-3.8%,-1.96%,-1.64%,-2.68%,-4.08%,-5.1%,1.84%,-2.04%,-7.46%,-2.12%
Nc1ccc(S(=O)(=O)Nc2ncccn2)cc1,0.254%,1.69%,0.776%,-0.452%,0.395%,0.228%,1.26%,-0.517%,1.02%,-2.51%
CCCCCCNC(=O)n1cc(F)c(=O)[nH]c1=O,5.51%,0.97%,4.27%,14%,6.44%,9.38%,24.6%,11.2%,3.57%,2.43%
Nc1ccc(O)c(C(=O)O)c1,0.36%,1.83%,0.431%,2.63%,1.1%,1.6%,2.49%,0.538%,1.92%,-1.01%
CCCc1nn(C)c2c(=O)[nH]c(-c3cc(S(=O)(=O)N4CCN(C)CC4)ccc3OCC)nc12,0.246%,-4.11%,0.899%,-0.0138%,0.834%,-0.171%,0.834%,-2.48%,0.71%,-0.097%
O=C(O)c1cc(/N=N/c2ccc(S(=O)(=O)Nc3ccccn3)cc2)ccc1O,1.07%,-1.79%,1.57%,0.949%,1.21%,1.04%,-0.205%,0.115%,1.96%,-0.524%
NCCS,-2.8%,-1.3%,-0.687%,-1.29%,-2.78%,-3.18%,0.969%,-2.89%,-5.68%,0.354%
CCCNC(C)C(=O)Nc1ccccc1C (stereo not given),-1.66%,0.68%,-1.19%,-0.603%,0.299%,-0.0141%,-2.37%,-1.79%,-0.942%,-0.434%
N=C(N)NS(=O)(=O)c1ccc(N)cc1,1.78%,3.55%,1.86%,2.35%,3.26%,1.87%,0.257%,1.45%,1.1%,-0.789%
CCCC(=O)Nc1ccc(OCC(O)CNC(C)C)c(C(C)=O)c1 (stereo not given),-1.23%,-0.501%,-1.01%,-0.6%,-0.175%,0.315%,-4.5%,-0.848%,-2.3%,-1.79%
CCCS(=O)(=O)Nc1ccc(F)c(C(=O)c2c[nH]c3ncc(-c4ccc(Cl)cc4)cc23)c1F,0.0739%,1.21%,-0.987%,0.227%,-0.449%,2.46%,10.9%,-3.02%,1.21%,1.79%
COc1ccc2c(c1)c(CC(=O)O)c(C)n2C(=O)c1ccc(Cl)cc1,-3.09%,-0.682%,0.11%,-3.3%,-3.42%,-2.79%,-3.23%,-6.71%,-7.35%,2.32%
Cc1cnc(NC(=O)C2=C(O)c3ccccc3S(=O)(=O)N2C)s1,-1.57%,2.24%,-0.44%,-0.195%,-0.277%,-2.36%,0.475%,-3.44%,1.38%,-0.269%
CN1[C@@H]2CC[C@H]1CC(OC(=O)c1c[nH]c3ccccc13)C2 (stereo not given in full),4.79%,5.76%,6.41%,23.4%,7.53%,1.59%,58.8%,9.21%,1.15%,0.619%
O=c1[nH]c(=O)n([C@H]2C[C@H](O)[C@@H](CO)O2)cc1F,18.6%,6.96%,12.8%,10.7%,10.9%,14.3%,67.3%,26.2%,4.66%,6.72%

SMILES,growth inhibition [1],growth inhibition [2],growth inhibition [3],growth inhibition [4],growth inhibition [5],growth inhibition [6],growth inhibition [7],growth inhibition [8],growth inhibition [9],growth inhibition [10]
CC1(C)O[C@@H]2[C@@H](CO[C@@]3(COS(N)(=O)=O)OC(C)(C)O[C@@H]23)O1,-3.02%,-1.66%,-1.31%,-2.57%,-2.13%,-3.4%,-3.88%,-3.39%,-3.08%,-0.599%
CN(C(=O)CN(CCO)CC(=O)N(C)C(C)(C)Cc1ccccc1)C(C)(C)Cc1ccccc1,11.3%,3.37%,29%,4.47%,9.74%,2.56%,53.1%,3.05%,6.12%,10.4%
COC(=O)C1=C(C)NC(C)=C(C(=O)OCC(C)C)C1c1ccccc1[N+](=O)[O-] (stereo not given),1.94%,1.14%,0.789%,2.65%,5%,3.46%,5.72%,0.591%,3.16%,2.06%
C[C@]12CCC3=C4CCC(=O)C=C4CC[C@H]3[C@@H]1CC[C@@]2(O)CC#N,1.43%,-1.59%,-0.302%,0.24%,0.279%,-1.72%,0.249%,-0.958%,1.03%,0.668%
C[C@](N)(Cc1ccc(O)c(O)c1)C(=O)O,0.0946%,1.72%,-0.426%,-0.748%,-1.35%,-1.03%,0.654%,-0.812%,1.41%,-0.739%
CCN(CC)CCOC(=O)c1ccc(N)cc1,1.14%,-1.44%,2.21%,1.17%,3.11%,0.874%,2.07%,1.58%,1.31%,0.856%
CC(=O)O[C@]1(C(C)=O)CC[C@H]2[C@@H]3C=C(C)C4=CC(=O)CC[C@]4(C)[C@H]3CC[C@@]21C,0.869%,1.56%,2.71%,1.56%,-0.284%,-3.03%,-2.32%,-1.52%,-0.924%,1.41%
C[C@@H]1CN(c2c(F)c(F)c3c(=O)c(C(=O)O)cn(C4CC4)c3c2F)C[C@H](C)N1,-1.92%,-8.88%,-0.67%,-1.75%,1.32%,-0.41%,1.66%,-2.13%,-5.84%,-3.56%
O=C1CCc2ccc(OCCCCN3CCN(c4cccc(Cl)c4Cl)CC3)cc2N1,4.57%,3.86%,4.16%,4.55%,5.69%,3.13%,22%,4.8%,4.51%,14.8%
CCCCOc1ccc(C(=O)CCN2CCCCC2)cc1,3.95%,1.81%,13%,3.6%,8.09%,7.94%,6.88%,0.947%,1.6%,1.44%
Cc1cccn2c(=O)c(-c3nnn[nH]3)cnc12,0.15%,-1.28%,-0.946%,0.426%,1.29%,-0.465%,-1.69%,-0.133%,0.709%,1.3%
N#Cc1ccc(C(c2ccc(C#N)cc2)n2cncn2)cc1,-0.88%,0.114%,-0.157%,-0.262%,-0.621%,-0.866%,0.581%,-0.66%,1.28%,1.04%
O=C1c2c(O)ccc(O)c2C(=O)c2c(NCCNCCO)ccc(NCCNCCO)c21,62.2%,58.9%,59.1%,55.9%,61.6%,59%,62.7%,59.9%,35.8%,39.8%
C[C@@H]1C/C=C/C=C/C=C/C=C/[C@H](O[C@@H]2O[C@H](C)[C@@H](O)[C@H](N)[C@@H]2O)C[C@@H]2O[C@](O)(C[C@@H](O)C[C@H]3O[C@@H]3/C=C/C(=O)O1)C[C@H](O)[C@H]2C(=O)O,1.2%,2.42%,1.64%,1.2%,1.86%,0.734%,-0.468%,0.119%,3.23%,0.668%
CCN(CC)CCOCCOC(=O)C(CC)(CC)c1ccccc1,7.78%,4.64%,14.3%,2.65%,9.22%,10.7%,6.61%,2.41%,4.8%,-0.0734%
CCc1cc2c(cc1CC)CC(NC[C@H](O)c1ccc(O)c3[nH]c(=O)ccc13)C2,-0.957%,-0.915%,0.341%,-1.43%,0.343%,-1.65%,23.5%,1.53%,-4.28%,0.665%
OC(CCN1CCCCC1)(c1ccccc1)c1ccccc1,-0.46%,1.3%,-0.768%,-0.762%,-0.68%,0.348%,-1.66%,-1.24%,0.131%,1.07%
CCOC(=O)OC(C)OC1=C(C(=O)Nc2ccccn2)N(C)S(=O)(=O)c2ccccc21 (stereo not given),-0.868%,0.235%,-2.67%,-1.56%,-0.486%,-1.42%,-2.72%,-2.47%,-3.26%,-1.05%
COc1c(N2CCNC(C)C2)c(F)cc2c(=O)c(C(=O)O)cn(C3CC3)c12 (stereo not given),0.952%,-1.73%,2.3%,1.28%,4.77%,0.493%,8.87%,1%,2.31%,1.42%
CC(=O)Oc1ccccc1C(=O)Nc1ncc([N+](=O)[O-])s1,0.503%,4.15%,3.15%,1.52%,3.31%,1.98%,7.17%,3.07%,1.06%,63.6%
CCCNC(=O)NS(=O)(=O)c1ccc(Cl)cc1,2.28%,4.25%,2.73%,6.15%,3.29%,2.21%,9.27%,2.61%,2.64%,0.944%
COc1cc([C@@H]2c3cc4c(cc3[C@@H](O[C@@H]3O[C@@H]5CO[C@@H](c6cccs6)O[C@H]5[C@H](O)[C@H]3O)[C@H]3COC(=O)[C@H]23)OCO4)cc(OC)c1O,22%,1.57%,29.9%,47.9%,14.2%,23.6%,59.9%,48%,10%,20.7%
